Records with an inconclusive call do not appear. Activity calls are given as the source filed them. Rule for the calls, unless noted: active = hit-call score of the fitted dose curve at least 0.9, where 1 is the maximum; inactive = score below 0.9.

Assay [1] in a line: APR_HepG2_CellCycleArrest_1hr: Apredica 1-hour HepG2 Assay for Cell Cycle Arrest (AID 2282666). As to conditions: high-content imaging, actives raise or lower the signal. The method in brief: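 Cell cycle arrest scored from nuclear DNA content (Hoechst 33342) using high-content imaging of fixed HepG2 cells after 1 h treatment across 0.39–200 uM, in duplicate. Gain or loss fitted relative to 0.5% DMSO.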

The nature of assay [2]: ACEA_ER_80hr: ACEA Biosciences xCELLigence Real-Time Cell Analysis on Estrogen Receptor Agonism for Proliferation (AID 2282667; active = hit-call score of the fitted dose curve at least 0.9, where 1 is the maximum). The settings on record: T47D proliferation, impedance (xCELLigence), 80 h. The procedure, abridged:
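Estrogen-driven proliferation is captured as electrode impedance in T47D cells 80 h after compound addition. Test articles ran at 8 concentrations, 1:4 dilutions from 100 uM final, in two replicate plates.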

Assay [3] can be described thus: APR_HepG2_CellLoss_1hr: Apredica 1-hour HepG2 Assay for Cell Loss (AID 2282668).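 Note: curves fitted both ways against DMSO so gain or loss of cells counts.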 The settings on record: high-content imaging. The procedure, abridged: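 Cell number comes from high-content imaging of Hoechst-labelled nuclei in fixed HepG2 cells. Cells were exposed for 1 h to ten concentrations from 0.39 to 200 uM in 0.5% DMSO. Gain or loss was fitted against DMSO controls.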

A short description of assay [4]: APR_HepG2_MicrotubuleCSK_1hr: Apredica 1-hour HepG2 Assay for Microtubule CSK Stabilty (AID 2282669). As to conditions: HepG2 microtubule cytoskeleton imaging, actives raise or lower the signal. The method in brief: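 Alpha-tubulin immunofluorescence, imaged by automated high-content microscopy with Hoechst nuclear segmentation, measured cytoskeletal change after 1 h dosing of HepG2 at 0.39–200 uM in 0.5% DMSO. Activity fitted in both directions relative to DMSO.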

Assay [5] in a line: APR_HepG2_p53Act_1hr: Apredica 1-hour HepG2 Assay for p53 Activation (AID 2282671). As to conditions: high-content imaging, actives raise or lower the signal. The method in brief: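 After 1 h exposure (0.39–200 uM, 0.5% DMSO final, duplicates), fixed HepG2 cells were labelled with anti-p53 antibody plus Hoechst nuclear stain. Fluorescence quantified by automated 20x imaging; changes fitted in both directions against DMSO.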

Assay [6] is described as follows: APR_HepG2_P-H2AX_1hr: Apredica 1-hour HepG2 Assay for H2AX Phosphorylation (AID 2282673). As to conditions: high-content imaging, actives raise or lower the signal. The method in brief:
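Phospho-H2A.x immunofluorescence (1:200, FITC secondary) plus Hoechst nuclear stain, quantified by high-content imaging in HepG2 after 1 hr compound exposure. Ten concentrations, 0.39 to 200 uM, in duplicate with 0.5% DMSO; fit both directions against DMSO.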

Assay [7] is described as follows: APR_HepG2_MitoMembPot_1hr: Apredica 1-hour HepG2 Assay for Mitochondrial Membrane Potential (AID 2282675). As to conditions: imaging, actives raise or lower the signal. The method in brief: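 Mitochondrial membrane potential read as MitoTracker Red CMXRos intensity by automated imaging of fixed HepG2 cells. Dye at 250 nM for 30 min pre-fixation; compounds 0.39 to 200 uM for 1 hour, duplicate wells, 0.5% DMSO.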

A short description of assay [8]: APR_HepG2_CellCycleArrest_24hr: Apredica 24-hour HepG2 Assay for Cell Cycle Arrest (AID 2282905).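 Note: cell cycle arrest scored as ratio of 2N to 4N nuclear DNA content.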 The settings on record: imaging, actives raise or lower the signal. The procedure, abridged: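 After 24 h exposure at 0.39–200 uM in 0.5% DMSO, fixed cells received Hoechst 33342 staining. Imaging quantified per-nucleus DNA content; gain or loss fitted against DMSO controls.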

Assay [9] in a line: APR_HepG2_CellLoss_24hr: Apredica 24-hour HepG2 Assay for Cell Loss (AID 2282908).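 For AC50: fit in both directions so a hit may be cell loss or gain.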 As to conditions: high-content imaging. The method in brief:
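Nuclei stained with Hoechst 33342 after formaldehyde fixation (3.7%) were imaged at 20x to count cells. Exposure lasted 24 hr, at ten concentrations from 0.39 to 200 uM in duplicate, with 0.5% v/v DMSO. Fit bidirectional, relative to DMSO.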

The nature of assay [10]: APR_HepG2_MitoticArrest_24hr: Apredica 24-hour HepG2 Assay for Mitotic Arrest (AID 2282910). The settings on record: high-content imaging, actives raise or lower the signal. The procedure, abridged:
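High-content imaging of fixed HepG2 cells labeled with Hoechst 33342 and anti-phospho-histone H3, after 24 h treatment. Ten concentrations 0.39 to 200 uM in duplicate, final DMSO 0.5%; changes fitted both directions relative to DMSO.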

The nature of assay [11]: APR_HepG2_MitoMembPot_24hr: Apredica 24-hour HepG2 Assay for Mitochondrial Membrane Potential (AID 2282911). The settings on record: imaging, actives raise or lower the signal. The method in brief: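 Mitochondrial dye uptake (MitoTracker Red CMXRos, 250 nM, 30 min pre-fixation) in HepG2 after 24 hr compound exposure, 0.39–200 uM; ArrayScan images at 20x, activity fitted in both directions relative to DMSO.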

Assay [12] can be described thus: APR_HepG2_MitoMass_24hr: Apredica 24-hour HepG2 Assay for Mitochondrial Mass (AID 2282912). The settings on record: high-content imaging, actives raise or lower the signal. The method in brief: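 Endpoint is MitoTracker Red CMXRos (250 nM, 30 min, pre-fixation) intensity from 20x high-content imaging, nuclei located by Hoechst. Human HepG2 cells received ten concentrations from 0.39 to 200 uM in 0.5% DMSO for 24 hr, duplicate wells. Bidirectional fit relative to DMSO.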

The nature of assay [13]: APR_HepG2_p53Act_24hr: Apredica 24-hour HepG2 Assay for p53 Activation (AID 2282913).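 Note: p53 protein immunofluorescence averaged per cell in HepG2 with Hoechst nuclei.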 As to conditions: high-content imaging, actives raise or lower the signal. The method in brief: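 Following 24 hr dosing of HepG2 at 0.39–200 uM, the cells undergo formaldehyde fixation, Triton permeabilization and multiplexed antibody labeling that includes p53 (Cy5). Signal from the imaging is referenced to DMSO solvent controls.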

Assay [14] can be described thus: APR_HepG2_CellCycleArrest_72hr: Apredica 72-hour HepG2 Assay for Cell Cycle Arrest (AID 2282914). As to conditions: high-content imaging, actives raise or lower the signal. The procedure, abridged: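 Using multiplexed high-content imaging, HepG2 nuclei stained with Hoechst 33342 (2 ug/mL) were analysed for DNA content after fixation and permeabilization. Treatment lasted 72 hr across 0.39–200 uM in duplicate with final DMSO 0.5% v/v; DMSO served as negative control.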

Assay [15] in a line: APR_HepG2_MitoticArrest_1hr: Apredica 1-hour HepG2 Assay for Mitotic Arrest (AID 2282672). The settings on record: high-content imaging, actives raise or lower the signal. The method in brief: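 Ten-point concentration series (0.39 to 200 uM, duplicates, 0.5% v/v DMSO) applied to human HepG2 liver cells for 1 hr. High-content imaging of phospho-histone H3 and Hoechst-stained nuclei after fixation and permeabilization; DMSO-normalised bidirectional fit.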

Assay [16] can be described thus: APR_HepG2_MitoMass_1hr: Apredica 1-hour HepG2 Assay for Mitochondrial Mass (AID 2282674). The settings on record: high-content imaging, actives raise or lower the signal. The procedure, abridged:
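Mitochondrial mass is taken from MitoTracker Red CMXRos (250 nM, 30 min, pre-fixation) fluorescence imaged at 20x in HepG2 cells. Exposure lasted 1 hr across ten concentrations, 0.39 to 200 uM, 0.5% DMSO; DMSO baseline, bidirectional fitting.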

Assay [17] can be described thus: APR_HepG2_StressKinase_1hr: Apredica 1-hour HepG2 Assay for Stress Kinase (AID 2282906). As to conditions: HepG2 stress kinase (phospho-c-Jun) imaging, actives raise or lower the signal. The procedure, abridged:
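High-content imaging of phospho-c-Jun immunostaining (with Hoechst nuclear identification) after a 1 h exposure of HepG2 cells to 10 concentrations from 0.39 to 200 uM, final DMSO 0.5%. Fitted bidirectionally against DMSO.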

Assay [18] in a line: APR_HepG2_NuclearSize_1hr: Apredica 1-hour HepG2 Assay for Nuclear Size (AID 2282670). The settings on record: high-content imaging, actives raise or lower the signal. The method in brief: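 Nuclear size measured by high-content imaging of Hoechst 33342 nuclear stain after formaldehyde fixation; human HepG2 line exposed 1 hr to compounds at 0.39–200 uM in 0.5% DMSO, with bidirectional curve fitting relative to DMSO.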

Assay [19] can be described thus: APR_HepG2_MicrotubuleCSK_24hr: Apredica 24-hour HepG2 Assay for Microtubule CSK Stabilty (AID 2282909). As to conditions: HepG2 microtubule cytoskeleton imaging, actives raise or lower the signal. The procedure, abridged:
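Fixed HepG2 cells were stained for alpha-tubulin and imaged after 24 hr exposure to ten concentrations spanning 0.39–200 uM in 0.5% DMSO. Signal change was fitted in both directions relative to DMSO; taxol was the positive control.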

Regarding `CCOc1cc(Oc2ccc(C(F)(F)F)cc2Cl)ccc1[N+](=O)[O-]`, the call in assay [1], in [2], in assay [3], in [4], in [5] and in assay [6] was inactive. Moreover, the molecule was called inactive in assay [7], in assay [8], in assay [9], in assay [10], in [11] and in assay [12]. The result in [13] and in assay [14] was inactive.

Take `CCOC(=O)CC(SP(=S)(OC)OC)C(=O)OCC` (centres undefined): the molecule was called inactive in [1], in assay [2], in [3], in assay [4], in assay [5] and in assay [15]. Moreover, the outcome in assay [6], in assay [16], in assay [7], in assay [8], in assay [17] and in assay [9] was inactive. The result in assay [10], in assay [11], in [12], in assay [13] and in assay [14] was inactive.

As usually defined, the AC50 is the concentration giving half of the maximal activity seen. Take `Oc1ccccc1-c1ccccc1`: the molecule was classed as inactive in assay [1], in assay [2], in assay [3], in assay [4], in assay [5] and in assay [6]. Besides, the result in assay [7], in [9], in assay [10], in [11], in assay [12] and in assay [13] was inactive. Moreover, the molecule was called inactive in assay [14]. Moreover, the AC50 in assay [8] is 82.1 µM (active).

With `COP(=S)(OC)Oc1nc(Cl)c(Cl)cc1Cl`, the outcome in [1], in assay [2], in [3], in assay [4], in assay [18] and in assay [15] was inactive. The outcome in assay [6], in assay [16], in [7], in assay [8], in [9] and in assay [19] was inactive. Moreover, the molecule was classed as inactive in assay [10], in [11], in assay [12], in [13] and in [14].

Consider `COC(=O)N(OC)c1ccccc1COc1ccn(-c2ccc(Cl)cc2)n1`, for which the outcome in assay [1], in assay [2], in assay [3], in assay [4], in [5] and in assay [6] was inactive. Also, the call in [8], in [17], in [10], in assay [12], in assay [13] and in assay [14] was inactive. Besides, the AC50 in assay [7] was 0.0634 µM (active); in [9], 3.37 µM (active); in [19] it was 6.07 µM (active); in assay [11], 0.332 µM (active).

Regarding `COP(N)(=O)SC` (centres undefined), the outcome in assay [1], in assay [2], in [3], in [4], in assay [18] and in assay [6] was inactive. For the same molecule, the molecule was called inactive in [7], in assay [8], in assay [17], in assay [9], in [10] and in assay [11]. The call in assay [12], in [13] and in assay [14] was inactive.

As to `C#CCOS(=O)OC1CCCCC1Oc1ccc(C(C)(C)C)cc1` (centres undefined), the molecule was called inactive in assay [1], in [3], in assay [4], in assay [5], in assay [6] and in [17]. The molecule was classed as inactive in [10], in assay [12] and in assay [13]. The AC50 in [2] is 0.355 µM (active); in assay [7], 82.3 µM (active); in assay [8], 3.03 µM (active); in assay [9], 7.2 µM (active); in [19] it was 38.4 µM (active); in assay [11], 6.31 µM (active). For the same molecule, in assay [14], the AC50 was 2.92 µM (active).

The values above are taken from PubChem BioAssay (EPA / NIEHS).
